Laboratory results as given in PubChem BioAssay (Tox21).
Results filed as inconclusive are left out. Active and inactive are the calls of the source. Unless noted, calls follow the shape of the dose curve; as a rule, active = well fitted curve in the direction sought with a large enough effect in the repeat runs; inconclusive = weak or mixed curves; inactive = no such curve, though single readings can be large; an effect the other way counts as inactive or inconclusive.

Key:
[1] = qHTS assay for small molecule agonists of the p53 signaling pathway (AID 651631; calls by dose curve; also: nearly all actives have a fitted effect of over 15% in size)
Outline: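 Agonist mode screen using a stably integrated beta-lactamase gene under p53 response elements in HCT-116 cells. Compound exposure lasts 16 h at 37 °C; fluorescence intensity is measured following 2 h FRET substrate loading.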

[2] = qHTS assay for small molecules that induce genotoxicity in human embryonic kidney cells expressing luciferase-tagged ATAD5 (AID 651632); also: nearly all actives have a fitted effect of over 15% in size
Outline: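 Concentration-response screen for ATAD5 upregulation in HEK293T luciferase reporter cells; 16 hr treatment at 37C, then luminescence after 30 min with Amplite at room temperature.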

[3] = qHTS assay for small molecule agonists of the p53 signaling pathway - cell viability (AID 651633; calls by dose curve;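 also: p53RE-bla HCT reporter cells with a stable beta-lactamase p53 reporter; series mostly up to about 83 µM; nearly all actives have a fitted effect of over 30% in size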)
Outline: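 Viability counter-read: CellTiter-Glo luminescence (30 min, room temperature) in the same p53RE-bla plates. These plates had been exposed to compounds for 16 h at 37 C.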

[4] = qHTS assay for small molecules that induce genotoxicity in human embryonic kidney cells expressing luciferase-tagged ATAD5 - cell viability (AID 651634; calls by dose curve; also: nearly all actives have a fitted effect of over 25% in size)
Outline: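 15.5 hr compound or vehicle exposure of HEK293T cells expressing luciferase-tagged ATAD5 at 37C; live-cell protease activity is read by fluorescence after 30 min of CellTiter-Fluor.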

[5] = qHTS assay for small molecule disruptors of the mitochondrial membrane potential - cell viability (AID 720634; calls by dose curve;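 also: human HepG2 liver cancer cells; series mostly up to about 83 µM; nearly all actives have a fitted effect of over 20% in size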)
Outline: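 In this qHTS format, HepG2 cells plated overnight were pinned with compound, incubated 1 hr, and assayed for ATP luminescence with CellTiter-Glo after m-MPI dye addition.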

[6] = qHTS assay to test for compound auto fluorescence at 590 nm (red) in HepG2 cells (AID 720674)
Outline: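 Red autofluorescence (Ex/Em 540/590 nm, Rose Bengal sodium equivalents) was measured in HepG2 cells, 2,000 per well in MEM plus 10% FBS, plated overnight at 37 C. Readings were taken 1 hr after adding 23 nL compound or DMSO, at 37 C and 5% CO2.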

[7] = qHTS assay to test for compound auto fluorescence at 535 nm (green) in HepG2 cells (AID 720675)
[8] = qHTS assay to test for compound auto fluorescence at 460 nm (blue) in HEK293 cells (AID 720678)
Outline: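 HEK293, 2,000 cells/well, 10% dialyzed FBS; attach 4-5 hr 37C; pin compound or DMSO; o/n 37C/5% CO2; fluorescence 405/460 nm; triamterene-equivalent units.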

[9] = qHTS assay to test for compound auto fluorescence at 590 nm (red) in HEK293 cells (AID 720679)
Outline: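 Intensity at 540nm excitation and 590nm emission is reported as Rose Bengal sodium-equivalent autofluorescence. Measurements followed overnight exposure (37C, 5% CO2) of HEK293 cells, 2,000 per well, to 23 nL compound.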

[10] = qHTS assay for small molecule disruptors of the mitochondrial membrane potential (AID 720635)
Outline: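 Mitochondrial membrane potential tracked with Mito-MPS dye, red aggregates (ex 540/em 590 nm) against green monomers (ex 490/em 535 nm). Compound treatment 1 hr at 37C, dye 30 min in HepG2.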
% is scaled to controls: 0 for no effect and ±100 for the full control effect.

CCOC(=O)CCc1ccccc1
inactive: outcome [1] | outcome [2] | outcome [3] | Potency [4] | outcome [5] | outcome [6] | outcome [7] | outcome [8] | outcome [9]

O=C1OC(=O)c2cc(Oc3ccc4c(c3)C(=O)OC4=O)ccc21
inactive: outcome [1] | outcome [2] | outcome [3] | outcome [5] | Potency [10] | outcome [6] | outcome [7] | outcome [8] | outcome [9]

CC(C)COC(=O)CC(C(=O)OCC(C)C)S(=O)(=O)O (stereo unspecified)
inactive: outcome [1] | outcome [2] | outcome [3] | Potency [4] | outcome [5] | outcome [6] | outcome [7] | outcome [8] | outcome [9]

CC(C)C(=O)c1ccccc1
inactive: outcome [1] | outcome [2] | outcome [3] | Potency [4] | outcome [6] | outcome [7] | outcome [8] | outcome [9]

CC(=O)Nc1ccc(C)cc1
inactive: outcome [1] | outcome [2] | outcome [3] | Potency [4] | outcome [5] | outcome [6] | outcome [8] | outcome [9]

CC(C)(C)c1ccc(C=O)cc1
inactive: outcome [1] | outcome [2] | outcome [3] | Potency [4] | outcome [5] | outcome [6] | outcome [7] | outcome [8] | outcome [9]

COc1ccc(OC)c(NC(=O)CC(C)=O)c1
inactive: outcome [1] | outcome [2] | outcome [3] | Potency [4] | outcome [5] | outcome [6] | outcome [7] | outcome [8] | outcome [9]

CCCCC(C)C(=O)O (stereo unspecified)
inactive: outcome [1] | outcome [2] | outcome [3] | outcome [5] | Potency [10] | outcome [6] | outcome [7] | outcome [8] | outcome [9]

CCN(Cc1cccc(S(=O)(=O)O)c1)c1ccccc1
inactive: outcome [1] | outcome [2] | outcome [3] | Potency [4] | outcome [5] | outcome [6] | outcome [7] | outcome [8] | outcome [9]

NS(=O)(=O)c1cc2c(cc1Cl)NC(C(Cl)Cl)NS2(=O)=O (stereo unspecified)
inactive: outcome [1] | outcome [2] | outcome [3] | Potency [4] | fluorescence, relative to Rose Bengal [6] 0.314% [at 18.6 µM] | fluorescence, % of fluorescein control [7] 0.136% [at 18.6 µM] | fluorescence, % of triamterene [8] -0.178% [at 18.6 µM] | fluorescence, % of fluorescent control [9] -0.0605% [at 18.6 µM]

CC1CCC(C(C)(C)S)C(=O)C1 (stereo unspecified)
inactive: outcome [1] | outcome [2] | outcome [3] | Potency [4] | outcome [5] | outcome [6] | outcome [7] | outcome [8] | outcome [9]

CC(=O)OCCCc1ccccc1
inactive: outcome [1] | outcome [2] | outcome [3] | Potency [4] | outcome [5] | outcome [6] | outcome [7] | outcome [8] | outcome [9]

CC(=O)OC(C(=O)c1ccccc1)c1ccccc1 (stereo unspecified)
inactive: outcome [1] | outcome [2] | outcome [3] | Potency [4] | outcome [5] | outcome [6] | outcome [8] | outcome [9]

NC(=O)NNC(N)=O
inactive: outcome [1] | outcome [2] | outcome [3] | Potency [4] | outcome [5] | outcome [6] | outcome [7] | outcome [8] | outcome [9]

O=C(c1ccc2c(c1)C(=O)OC2=O)c1ccc2c(c1)C(=O)OC2=O
inactive: outcome [1] | outcome [2] | outcome [3] | Potency [4] | outcome [5] | outcome [6] | outcome [7] | outcome [8] | outcome [9]

NS(=O)(=O)c1ccc(Cl)c(S(N)(=O)=O)c1
inactive: outcome [1] | outcome [2] | outcome [3] | Potency [4] | outcome [5] | outcome [6] | outcome [8] | outcome [9]

CCOC(=O)CC(CC(=O)OCC)(OC(C)=O)C(=O)OCC
inactive: outcome [1] | outcome [2] | outcome [3] | Potency [4] | outcome [5] | outcome [6] | outcome [7] | outcome [8] | outcome [9]

Nc1ccc(S(=O)(=O)NC(=O)c2ccccc2)cc1
inactive: outcome [1] | outcome [2] | outcome [3] | Potency [4] | outcome [5] | fluorescence, relative to Rose Bengal [6] 0.536% [at 18.6 µM] | fluorescence, % of fluorescein control [7] -0.394% [at 18.6 µM] | fluorescence, % of triamterene [8] -0.236% [at 18.6 µM] | fluorescence, % of fluorescent control [9] -0.801% [at 18.6 µM]

C=CCOc1cc(Cl)ccc1C(=O)NCCN(CC)CC
inactive: outcome [1] | outcome [2] | outcome [3] | Potency [4] | outcome [5] | outcome [6] | outcome [7] | outcome [8] | outcome [9]

CCNC(=O)/C=C/c1cccc(Br)c1
inactive: outcome [1] | outcome [2] | outcome [3] | Potency [4] | outcome [5] | outcome [6] | outcome [7] | outcome [8] | outcome [9]

CCCCC(=O)N(C)C
inactive: outcome [1] | outcome [2] | outcome [6] | outcome [8] | outcome [9]

C=C(C)C(=O)OC
inactive: outcome [1] | outcome [3] | Potency [4] | outcome [5] | Potency [10] | outcome [6] | outcome [8] | outcome [9]

CC(C)=CC(C)(C)C
inactive: outcome [1] | outcome [2] | outcome [3] | outcome [5] | outcome [6] | outcome [7] | outcome [8] | outcome [9]

CC(C)CCCC(C)CC=O (stereo unspecified)
inactive: outcome [1] | outcome [2] | Potency [4] | outcome [5] | outcome [6] | outcome [7] | outcome [8] | outcome [9]

CCC(=O)OCCC(C)CCC=C(C)C (stereo unspecified)
inactive: outcome [1] | outcome [2] | Potency [4] | outcome [5] | outcome [6] | outcome [7] | outcome [8] | outcome [9]

Cc1ccccc1OCC1CO1 (stereo unspecified)
inactive: outcome [1] | outcome [2] | outcome [3] | outcome [5] | outcome [6] | outcome [7] | outcome [8] | outcome [9]

CCCCOC(=O)[C@@H](C)Oc1ccc(Oc2ccc(C(F)(F)F)cn2)cc1
inactive: outcome [1] | outcome [2] | outcome [3] | Potency [10] | outcome [6] | outcome [7] | outcome [8] | outcome [9]

O=C(Oc1ccccc1C(=O)O)c1ccccc1O
inactive: outcome [1] | outcome [2] | Potency [4] | outcome [5] | outcome [6] | outcome [7] | outcome [8] | outcome [9]
